# Rv3671c protease: inhibits the M. tuberculosis serine protease Rv3671c. P9WHR9. inhibition, % at 5.96 µM. hit rate 0.048% among 320,000. AID 2606; in the data active = inhibition above about 38%;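 also: extracellular domain of Rv3671c used as enzyme; 0% = enzyme with DMSO and 100% = no enzyme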
# Mtb betalactam: beta-lactam sensitization of Mtb H37Rv | M. tuberculosis H37Rv growth with meropenem, percent inhibition | inhibition, % at 25 µM | hit rate 0.27% among 330,000 | AID 434955; call rule not given here;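 also: growth measured after seven days incubation then overnight dye step; 0% = bacteria only wells and 100% = bacteria with antibiotic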
# PriA SSB inh: K. pneumoniae PriA-SSBct interaction inhibition; hit rate 0.6% among 430,000; AlphaScreen SSBct-PriA binding, biotinylated peptide; inhibition, % at 33 µM; in the data active = inhibition mostly above about 37%, no sharp cut-off; inactive = mostly below about 20%;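 also: plate controls were negative control peptide for no effect and reference peptide for full effect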
# GDH-TPI counter-1: counter-screen for M. tuberculosis FBA inhibitors: GDH-TPI coupled enzymes. GDH-TPI coupled enzyme counterscreen, NADH absorbance. inhibition, % at 4.8 µM. hit rate 1.2% among 360,000; in the data active = inhibition above about 30%;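 also: 0% = DMSO wells and 100% = wells lacking the enzyme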
# UGM FP inh: inhibitors of M. tuberculosis UDP-galactopyranose mutase | purified UGM, fluorescence polarization probe displacement | inhibition, % at 10 µM | hit rate 0.06% among 320,000 | AID 504406; in the data active = inhibition above about 10%, passing the limit was not always enough
# Mtb FBA inh: inhibitors of M. tuberculosis fructose-bisphosphate aldolase | purified M. tuberculosis FBA, fluorescence read-out | hit rate 2.3% among 360,000 | inhibition, % at 1 µM | P9WQA3 | AID 588726;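 also: 0% = vehicle and 100% = reference inhibitor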
# Target sequence (P9WQA3 whole entry, looked up): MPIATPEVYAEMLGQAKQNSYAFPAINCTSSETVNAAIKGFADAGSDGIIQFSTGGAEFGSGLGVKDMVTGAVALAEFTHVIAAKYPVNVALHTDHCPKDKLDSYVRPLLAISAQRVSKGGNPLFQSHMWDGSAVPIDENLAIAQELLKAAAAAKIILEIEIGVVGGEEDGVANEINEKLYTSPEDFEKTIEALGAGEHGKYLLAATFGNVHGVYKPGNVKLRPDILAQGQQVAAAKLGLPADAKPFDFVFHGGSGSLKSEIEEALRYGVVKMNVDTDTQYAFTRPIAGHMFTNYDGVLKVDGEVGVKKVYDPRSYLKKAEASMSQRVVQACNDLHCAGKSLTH
# Mtb FBA confirm: confirmation of M. tuberculosis fructose-bisphosphate aldolase inhibitors; shares compounds with Mtb FBA inh; purified M. tuberculosis FBA, fluorescence read-out; inhibition, % at 1 µM; hit rate 78% among 5,600; AID 651616;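 also: 0% = vehicle wells and 100% = reference inhibitor wells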
# GDH-TPI counter-2: GDH-TPI inhibition counter-screen for FBA inhibitors; shares compounds with Mtb FBA inh; GDH-TPI coupled enzyme counterscreen, fluorescence; inhibition, % at 1 µM; hit rate 81% among 5,600; in the data active = inhibition above about 10%
# An asterisk follows results filed as active; i = inactive; x = no result shown; + = active, no number. Only some compounds are listed: those with a hit (about 3.2% of all), similar ones and a draw of the others. Rule as the data show it, unless noted: active = inhibition above about 27%; inactive = the rest.
SMILES,Rv3671c protease,Mtb betalactam,PriA SSB inh,GDH-TPI counter-1,UGM FP inh,Mtb FBA inh,Mtb FBA confirm,GDH-TPI counter-2
CC(=O)Nc1ccc2nc(-c3ccncc3)[nH]c2c1,4,-9,-7,12,-1,32*,+,+
Cc1ccccc1CS(=O)(=O)CCC(=O)N1CCN(c2ccc(N3CCOCC3)nn2)CC1,0,-7,-5,0,0,35*,66*,60*
CNC(=O)c1csc(NC(=O)c2ccc(S(=O)(=O)N(C)C)cc2)n1,x,x,5,x,x,x,x,x
O=C(Cc1ccc2c(c1)OCO2)NCc1ccnc(-c2cccs2)c1,x,x,-19,x,x,x,x,x
Cc1ccc2[nH]c3c(N4CCOCC4)ncnc3c2c1,0,0,-15,21,1,82*,178*,145*
Cc1cccc(C)c1NC(=O)c1ccc(-c2ccc(Cl)c(Cl)c2)o1,x,x,-2,x,x,x,x,x
Cc1nn(-c2ccccc2)c2sc(C(=O)OC3CCOC3=O)cc12 (stereo not drawn),-1,-5,-4,3,4,56*,31*,20*
CCOc1c2ccc(C(=O)N[C@H](C)C3CCCCC3)cc2nn1CC,13,8,-30,15,-4,64*,53*,45*
Nc1ccc(C(=O)Nc2ccc3nc(-c4ccncc4)[nH]c3c2)cc1,6,-6,0,17,-2,-1,x,x
Cc1ccc(CNC(=O)Cn2nc3c(SC4CCCCC4)nccn3c2=O)cc1,x,x,-15,x,x,x,x,x
CC(C)NC(=O)Cc1csc(SCc2ccc(Br)cc2)n1,x,x,-5,x,x,x,x,x
Cc1ccc(S(=O)(=O)Nc2nc3ccc(N)cc3s2)cc1,10,0,3,-4,0,2,x,x
O=C(NCCCN1CCOCC1)c1cc(-c2ccc3c(c2)OCO3)nc2ccccc12,3,1,-1,25,1,1,x,x
O=C(O)CN(c1ccccn1)S(=O)(=O)c1ccccc1,9,-1,-2,0,-1,36*,94*,87*
COc1ccc(CCCC(=O)NCC(=O)NN=Cc2cc(Cl)ccc2OC)cc1,x,x,0,x,x,x,x,x
COc1ccc(COc2cc(-c3cccc(OC)c3)nc3ccc(NC(=O)c4ccc(C)cc4)cc23)cc1,-123,92,4,20,1,16,x,x
Clc1ccccc1-c1nnc(-c2ccc3c(c2)OCO3)o1,-6,66,-14,1,4,33*,93*,63*
COc1ccccc1NC(=S)NC(=O)c1ccc(Br)o1,x,x,24,x,x,x,x,x
C=CCOC(=O)COc1ccc2c(C)c(C)c(=O)oc2c1C,-3,96,-8,11,0,58*,32*,34*
O=C1c2cnc3ncnn3c2CC2c3ccccc3CCN12 (stereo not drawn),13,-2,-21,-3,0,58*,23,18*
CCCCC1OC23CCCCC2C(C#N)(C(=N)O3)C1(C#N)C#N (stereo not drawn),3,-8,-37,-11,2,42*,-2,3
COc1cccc(-c2c(-c3cc(OC)cc(OC)c3)n(C)c3ccc(-c4cnc(OC)nc4)cc23)c1,6,47,-14,-6,0,4,x,x
COc1ccc(-c2nc3cccc(C)n3c2NCC2CCCO2)cc1O (stereo not drawn),-3,-11,12,7,-1,59*,134*,104*
Cc1c(O)c2ccccc2n(-c2ccccc2)c1=O,0,22,-5,16,3,47*,77*,54*
Cc1cc(C(=O)COC(=O)c2ccccc2NCCO)c(C)n1CC1CCCO1 (stereo not drawn),-8,13,-31,16,-1,29*,+,+
SMILES,Rv3671c protease,Mtb betalactam,PriA SSB inh,GDH-TPI counter-1,UGM FP inh,Mtb FBA inh,Mtb FBA confirm,GDH-TPI counter-2
CNC(=S)N/N=C/c1ccc(-c2ccc(C(=O)O)cc2)o1,7,-9,x,53*,1,41*,+,+
CCCCOc1ccc(S(=O)(=O)Nc2ccc(C(=O)O)cc2)cc1,x,x,7,x,x,x,x,x
CCN(CC)c1ccc(/C=C2\SC(=O)NC2=O)cc1,x,x,1,x,x,x,x,x
CCOC(=O)c1ccccc1NC1CC(=O)N(c2ccccc2C)C1=O (stereo not drawn),-5,-9,-21,9,1,102*,135*,139*
CCOC(=O)c1cccc(NC(=O)CCc2nnc3ccc(N4CCN(C)CC4)nn23)c1,-3,5,-8,3,-1,1,x,x
C/C(=N\NC(=O)CSc1nc2ccccc2[nH]1)c1cccs1,x,x,0,x,x,x,x,x
Oc1ccc(-c2ccc(O)c3ncccc23)c2cccnc12,x,x,51,x,x,x,x,x
O=C(Nc1ccc2c(c1)C(=O)NC2=O)c1ccccc1Cl,3,-2,-5,12,1,30*,7,-2
O=S(=O)(c1ccc(Oc2nnc(-c3ccccc3)c3ccccc23)cc1)c1ccc(Oc2nnc(-c3ccccc3)c3ccccc23)cc1,x,x,-4,x,x,x,x,x
COc1ccc2oc(C(=O)OCC(=O)N(C)CC(=O)Nc3ccc(C)cc3)c(C)c2c1,-14,-13,7,6,4,17,x,x
O=c1c2ccccc2c(CNS(=O)(=O)Cc2ccc(F)cc2)nn1CCN1CCCC1,x,x,1,x,x,x,x,x
CSc1ccc(/C=C/C(=O)OCC(=O)NC(C)C)cc1,10,4,-11,20,-1,58*,98*,93*
CC(=O)NC(c1cccs1)c1cc(Cl)c2ccccc2c1O (stereo not drawn),-4,18,-1,16,1,36*,84*,58*
CCOc1cc(C(=O)Nc2nnc(-c3ccccc3SC)o2)cc(OCC)c1OCC,x,x,-8,x,x,x,x,x
NC(=O)c1nsc(C(=O)N(c2cccc(F)c2)C(C(=O)NCC2CCCO2)c2cccs2)c1N (stereo not drawn),-1,3,-10,7,0,34*,86*,76*
CN(C)c1ncc(NS(=O)(=O)c2cccs2)cn1,x,x,7,x,x,x,x,x
Cc1ccc(C=NNS(=O)(=O)c2ccc([N+](=O)[O-])cc2)o1,x,x,-14,x,x,x,x,x
Oc1ccc(/C=N/Nc2ccnc3cc(Cl)ccc23)c(O)c1O,5,0,x,0,1,-3,x,x
CCN(CC)S(=O)(=O)c1cccc(C(=O)N/N=C/c2ccc(N3CCOCC3)cc2)c1,-3,8,x,26,0,28*,-4,-2
Fc1ccc(-c2cc3nc(-c4ccccc4)cc(N4CCN(CCN5CCOCC5)CC4)n3n2)cc1,x,x,-39,11,x,49*,90*,72*
O=C(NCc1ccc(F)c(F)c1)C1Cc2c(-c3ccc4c(c3)OCO4)ccnc2O1 (stereo not drawn),x,x,x,-2,x,49*,177*,136*
CCc1nc(C(N)=O)c2[nH]c(=O)n(-c3ccccc3F)c2n1,-3,2,5,8,0,105*,91*,74*
O=C(Cc1cccc2ccccc12)Nc1onc2c1CCCC2,x,x,-15,x,x,x,x,x
CCc1ccc(C(C)=NNC(=O)C(O)c2ccccc2)s1 (stereo not drawn),x,x,-5,x,x,x,x,x
